The text below walks through data of PubChem BioAssay (NCI).

The panel holds about 83,000 compounds, 20% with a hit somewhere; the sample as a whole holds those more often.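 Each cell line was grown in a 96-well plate and treated with one concentration of compound for 48 hours. Values below 10 were considered active.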 The source made the active and inactive calls.

For this assay, the system named is CCRF-CEM leukemia. Nature of the assay: NCI-60 one-dose screen, 48 h (100 = growth as untreated, 0 = no growth, -100 = all killed). The settings on record: 10 µM unless noted.
For the compound `CC(C)OC(=O)c1ccc2[nH]c(O)c(C(=Nc3ccc(N(C)C(=O)CN4CCN(C)CC4)cc3)c3ccccc3)c2c1`, the growth was 6.41% (active).
Under `O=C1C(Cl)=C(Nc2ccc(O)cc2)C(=O)N1Cc1ccc(Cl)cc1` stands 4.97% (active); under `COc1cc(OC)c2sc(-c3ccc(-n4cncc4-c4ccc(OC)c(OC)c4)cc3)nc2c1`, 53.2% (inactive); under `CCN(CC)C(=S)SC(SC(=S)N(CC)CC)C(=O)c1nnn(-c2ccc([N+](=O)[O-])cc2)c1C`, 68.3% (inactive).
Next, `COc1cccc(CNc2ncnc3c2ncn3C2OC(CO)C(O)C2O)c1O` (stereo unspecified): -17.3% (active).
As for `CC(C)c1ccc(COCc2cc(CN3CCCC3)c(O)c3ncccc23)cc1`, the growth was 1.53% (active).
Next, `O=C(NCc1ccccc1)Nc1ccccc1CNc1nc(Nc2ccc(OCCN3CCCC3)cc2)ncc1Cl`: 20% (inactive); `Cc1ccc(-n2c(=S)[nH]c3sc4c(c3c2=O)CCC(=O)C4)cc1`: 20.8% (inactive); `Oc1c(Cl)cc(Cl)cc1/C=N/Nc1nnc(N/N=C/c2cc(Cl)cc(Cl)c2O)c2ccccc12`: 14% (inactive).
Under `CCCCCCC1(C)NCCO1` (stereo unspecified) stands 90.2% (inactive); under `Clc1ccc2c(c1)N(c1ncnc3ccc(-c4cnc5[nH]ncc5c4)cc13)CC2`, 31.9% (inactive); under `COC(=O)c1cc(-c2ccc(S(C)(=O)=O)cc2)[nH]c1N/N=C/c1c(Cl)cccc1Cl`, 1.59% (active).
As to `C=CCn1c(SCC(=O)Nc2ccc(C(=O)/C=C/c3ccc(Cl)cc3)cc2)nnc1-c1cc(-c2ccc(S(N)(=O)=O)cc2)nc2ccccc12`, the growth was 54.2% (inactive).
Take `Cc1cc2c(O)c(-c3cc(Cl)ccc3Cl)c3sc(=O)oc3c2cc1C`: the growth is 53.8% (inactive).
As to `CC(=O)N(N=Nc1ccccc1)c1cccc2ccccc12`, the growth was 79.8% (inactive).
Next, `Cc1ccc(-c2nc3nc(-c4ccc(F)cc4)nc(N4CCNCC4)c3o2)cc1`: -71% (active); `O=c1oc2ccc([N+](=O)[O-])cc2cc1Br`: 109% (inactive); `COc1ccc2nc(NC(=O)CSc3nnc4n3S(=O)(=O)c3ccccc3N4C)sc2c1`: 4.33% (active).
Under `Cc1ccc(-c2nn(-c3ccccc3)cc2C=C2C(=O)ON=C2C(C)C)cc1` stands 1.71% (active); under `Cc1cccc(N2CCN(CC(O)COc3ccc(Cl)cc3)CC2)c1` (stereo unspecified), 97.7% (inactive); under `Cc1nc2c(=O)[nH]c(SCC(=O)Nc3cccc(F)c3)nc2[nH]c1=O`, 90.8% (inactive).
Turning to `CN(C)c1ccc(/C=C/C(=O)c2ccc(-n3cc(CN4CCN(c5cc6c(cc5F)c(=O)c(C(=O)O)cn6C5CC5)CC4)nn3)cc2)cc1`, the growth is 20% (inactive).
Next, `COc1cc2c(c(OC)c1OC)-c1ccc(OC)c(=O)cc1[C@@H](NC(=O)CCl)CC2`: 15.3% (inactive).
Under `O=C(Nc1cccnc1Nc1ccc(F)cc1)c1cn(Cc2cccc(Oc3ccccc3)c2)nn1` stands 63.2% (inactive).
Under `COc1ccc(-c2ccc3cnc4sc(-c5ccc(OC)cc5)nc4c3n2)cc1` stands 102% (inactive); under `CN1CCN(c2ccc(NC(=O)c3cncnc3Nc3ccc(OCc4ccccn4)c(Cl)c3)cc2)CC1`, 11.2% (inactive).
